Assay results published in PubChem BioAssay AID2240 (Broad Institute, 2010).
The whole screen tested about 37,000 compounds, of which about 100 (0.27%) were called active. Shown is part of a subset that was picked to be rich in actives. Values without a mark were called inactive. Rule as the data show it: active = inhibition above about 85%; inconclusive = no clear call, values can overlap the other calls; inactive = below about 68%.

Assay: blocks MITF activity, primary screen, MITF inhibitor project, cell-based, luminescence (AID 2240);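 also: human melanocyte line stably carrying TRPM1 promoter luciferase reporter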
Settings: TRPM1 promoter luciferase, 24 h, hits give high values, concentration not given here

SMILES | inhibition
COc1cc(NC(=S)NCCN2CCOCC2)c(OC)cc1Cl | 17.1%
COC(=O)c1c(C)c(=O)[nH]c2ccccc12 | 11.2%
Cc1ccc(S(=O)(=O)Nc2cccc3c2O[C@H](CN(C)S(=O)(=O)c2cn(C)cn2)[C@H](C)CN([C@H](C)CO)C3=O)cc1 | 0.736%
c1ccc(Cn2c3ccccc3c3nnc(SCc4ccc5nonc5c4)nc32)cc1 | 20.6%
C[C@@H]1CN([C@@H](C)CO)C(=O)c2cccc(NS(=O)(=O)c3cn(C)cn3)c2O[C@H]1CN(C)Cc1ccc(Cl)c(Cl)c1 | -17%
C[C@@H]1CN([C@H](C)CO)C(=O)c2cccc(NC(=O)Nc3ccc4c(c3)OCO4)c2O[C@H]1CN(C)C(=O)Nc1ccc(F)cc1 | 7.91%
COc1ccc(S(=O)(=O)Nc2ccc3c(c2)CC(=O)N([C@H](C)CO)C[C@H](C)[C@H](CN(C)C(=O)Nc2ccccc2)O3)cc1 | -16.9%
C[C@H](CO)N1C[C@H](C)[C@H](CN(C)CC2CCCCC2)Oc2ccc(NC(=O)C3CCCCC3)cc2C1=O | -9.78%
Cc1ccc2oc3c(c(=O)c2c1)C(c1ccc([N+](=O)[O-])cc1)N(CCCN1CCOCC1)C3=O (centres undefined) | -26.1%
COc1ccccc1NC(=O)CSc1ncc(-c2ccccc2)nn1 | -3.76%
C=C1C(=O)O[C@H]2C3=C(C)C[C@H](OC(C)=O)C[C@]3(C)CC[C@@H]12 | 8.27%
O=C(CN1C(=O)COc2ccc(Cl)cc21)Nc1ccc(N2CCOCC2)cc1 | -7.45%
C[C@@H]1CN([C@H](C)CO)C(=O)c2cccc(N(C)C)c2O[C@H]1CN(C)S(=O)(=O)c1cn(C)cn1 | 8.04%
CNC[C@@H]1Oc2c(NC(=O)Nc3ccc(OC)cc3)cccc2C(=O)N([C@@H](C)CO)C[C@@H]1C | -2.63%
C[C@H](CO)N1C[C@H](C)[C@H](CN(C)C(=O)Nc2cccc3ccccc23)Oc2ccc(NS(C)(=O)=O)cc2C1=O | 4.6%
COc1ccc(S(=O)(=O)N(C)C[C@@H]2Oc3ccc(NS(=O)(=O)c4cn(C)cn4)cc3C(=O)N([C@@H](C)CO)C[C@@H]2C)cc1 | -3.33%
CCSC1=C(C#N)C(=O)NCS1 | -7.65%
C[C@@H]1CN([C@@H](C)CO)C(=O)Cc2cc(NC(=O)Cc3ccccc3)ccc2O[C@@H]1CN(C)Cc1ccc2c(c1)OCO2 | 4.15%
C[C@H]1CN([C@@H](C)CO)C(=O)c2cc(NC(=O)Cn3cnnn3)ccc2O[C@@H]1CN(C)C(=O)Nc1ccccc1 | 5.69%
O=C(Nn1cnc2ccccc2c1=O)c1ccccc1 | -19.3%
C[C@H](CO)N1C[C@H](C)[C@@H](CN(C)Cc2ccc(C(F)(F)F)cc2)Oc2ccc(NC(=O)CCN3CCOCC3)cc2C1=O | -9.07%
Cc1ccc(NC(=O)CSc2nc3ccccc3s2)cc1[N+](=O)[O-] | -10%
COc1cc(S(=O)(=O)NCCN2CCOCC2)ccc1Br | 1.46%

SMILES | inhibition
Cc1ccc(-n2c(SCC(=O)Nc3ccc(F)c(F)c3)nnc2-c2cnccn2)cc1 | -1.94%
C[C@H]1CN([C@@H](C)CO)C(=O)c2cccc(NC(=O)Nc3cccc4ccccc34)c2O[C@@H]1CN(C)C(=O)NC1CCCCC1 | 0.565%
CCc1ccccc1NC(=O)Cn1cnc2scc(-c3ccc(OC)cc3)c2c1=O | 27.3%
CCOC(=O)Cc1csc(NC(=O)c2sc3cccc(F)c3c2Cl)n1 | 57.6%
C[C@H]1CN([C@@H](C)CO)C(=O)Cc2cc(NC(=O)Cc3ccccc3)ccc2O[C@@H]1CN(C)S(=O)(=O)c1ccc(Cl)cc1 | 12.5%
COc1ccc(-c2cnc3c(-c4ccsc4)cnn3c2)cc1 | 26.7%
Cc1nn(-c2ccccc2)c(CC(C)(C)C(=O)O)c1C(=O)O | -5.62%
C[C@H]1CN([C@@H](C)CO)C(=O)c2cc(N(C)C)ccc2O[C@@H]1CN(C)Cc1ccccc1 | -14.1%
Cc1ccc(NC(=O)C(C)N(c2ccc(Cl)cc2)S(C)(=O)=O)c(C)c1 (centres undefined) | -5.76%
C[C@H](CO)N1C[C@H](C)[C@H](CN(C)C(=O)Nc2ccc3c(c2)OCO3)Oc2ccc(NC(=O)Nc3ccccc3)cc2CC1=O | -9.08%
C[C@@H]1CN([C@@H](C)CO)C(=O)c2cccc(NC(=O)Nc3ccccc3)c2O[C@H]1CN(C)Cc1ccccc1 | 41.2%
COc1ccc(NC(=O)N(C)C[C@H]2Oc3c(NC(=O)C4CC4)cccc3C(=O)N([C@@H](C)CO)C[C@@H]2C)cc1 | 0.647%
Cc1ccc(-n2c(SCC(=O)Nc3ccccc3F)nnc2-c2ccccc2)cc1C | 10.1%
O=C(CCn1nc(-c2ccc(Cl)cc2)c2ccccc2c1=O)Nc1ccc(Br)cc1 | -0.695%
C[C@@H]1CCCCO[C@H](CN(C)C(=O)C2CCCCC2)[C@@H](C)CN([C@H](C)CO)C(=O)c2cc(NC(=O)C3CCCCC3)ccc2O1 | -0.585%
Cc1noc(C)c1NC(=O)Nc1ccc2c(c1)C(=O)N([C@@H](C)CO)C[C@@H](C)[C@H](CN(C)Cc1ccc(C(F)(F)F)cc1)O2 | -0.382%
COC(=O)c1scc(S(=O)(=O)C(C)(C)C)c1-n1cccc1 | 3.33%
C[C@H]1CN([C@@H](C)CO)C(=O)Cc2cc(NC(=O)C3CC3)ccc2O[C@H]1CN(C)C(=O)Nc1ccc(C(F)(F)F)cc1 | -4.89%
C[C@H](CO)N1C[C@H](C)[C@@H](CN(C)Cc2ccc(C(F)(F)F)cc2)Oc2c(NC(=O)NC3CCCCC3)cccc2C1=O | 15.8%
Cc1cc(C)c(NC(=O)CSc2nnc(-c3ccccc3)n2-c2ccc(F)cc2)c(C)c1 | 15.6%
C[C@@H]1CN([C@H](C)CO)C(=O)Cc2cc(NC(=O)NC3CCCCC3)ccc2O[C@H]1CN(C)S(=O)(=O)c1ccc(Cl)cc1 | -10.5%
O=C1Cc2ccc(F)cc2CC1C1=Cc2ccc(F)cc2CC1 (centres undefined) | 5.98%
Cc1nc(SCC(=O)O)[nH]c(=O)c1Oc1ccccc1 | -13.2%

SMILES | inhibition
COc1ccc(CN(C)C[C@@H]2Oc3ccc(NC(=O)Nc4ccc(OC)cc4)cc3C(=O)N([C@H](C)CO)C[C@H]2C)cc1 | -5.96%
Cc1cc(C(=O)Nc2cccc3c2O[C@@H](CN(C)C(=O)Nc2ccc(F)cc2)[C@H](C)CN([C@@H](C)CO)C3=O)n(C)n1 | -3.61%
COc1ccc(NC(=O)N(C)C[C@H]2Oc3ccc(NS(=O)(=O)c4cccs4)cc3C(=O)N([C@@H](C)CO)C[C@H]2C)cc1 | -5.79%
C[C@H]1CN([C@@H](C)CO)C(=O)Cc2cc(NC(=O)Nc3ccccc3)ccc2O[C@H]1CN(C)S(=O)(=O)c1cn(C)cn1 | -4.73%
CNC[C@H]1Oc2ccc(NC(=O)CCC(F)(F)F)cc2C(=O)N([C@@H](C)CO)C[C@H]1C | -6.95%
O=C(O)CCCC=C(c1ccccc1)c1ccccc1 | 12.2%
C[C@H]1CN([C@@H](C)CO)C(=O)c2cc(NC(=O)c3ccncc3)ccc2O[C@H]1CN(C)Cc1ccc(C(=O)Nc2ccccc2N)cc1 | 20.5%
Cc1noc(C)c1NC(=O)N(C)C[C@@H]1Oc2ccc(NC(=O)C3CC3)cc2C(=O)N([C@H](C)CO)C[C@@H]1C | -4.76%
COc1ccc(S(=O)(=O)Nc2cccc3c2O[C@H](CN(C)C(=O)Nc2cccc4ccccc24)[C@H](C)CN([C@@H](C)CO)C3=O)cc1 | 4.99%
O=C(CSc1nccc(=O)[nH]1)Nc1ccc([N+](=O)[O-])cc1 | -3.55%
C[C@H]1CN([C@@H](C)CO)C(=O)Cc2cc(NS(=O)(=O)c3cccs3)ccc2O[C@@H]1CN(C)S(=O)(=O)c1cn(C)cn1 | -7.83%
CCc1cc2c(=O)n(-c3ccccc3)c(SCC(=O)O)nc2s1 | -1.73%
C[C@H](CO)N1C[C@H](C)[C@H](CN(C)Cc2ccncc2)Oc2ccc(NS(=O)(=O)c3ccc(F)cc3)cc2CC1=O | -14.1%
Cc1ccc(S(=O)(=O)Nc2ccc3c(c2)C(=O)N([C@H](C)CO)C[C@@H](C)[C@H](CN(C)Cc2ccccc2)O3)cc1 | -3.79%
COc1ccc(NC(=O)CN(C)S(=O)(=O)c2ccccc2)cc1OC | -9.83%
COc1cc(CO)cc(Cl)c1OCc1cccc([N+](=O)[O-])c1 | -30.9%
C[C@@H]1CCCCO[C@H](CN(C)Cc2ccc(Cl)c(Cl)c2)[C@@H](C)CN([C@H](C)CO)C(=O)c2cc(NS(=O)(=O)c3cn(C)cn3)ccc2O1 | -5.53%
CN(CC(=O)Nc1ccc(F)cc1)S(=O)(=O)c1ccccc1 | -37.2%
C[C@@H]1CN([C@H](C)CO)C(=O)c2cc(NC(=O)CCCCCC(=O)Nc3ccccc3N)ccc2O[C@H]1CN(C)C(=O)Nc1ccc(C(F)(F)F)cc1 | 1.03%
C[C@@H]1CN([C@H](C)CO)C(=O)c2cccc(NS(=O)(=O)c3ccc(Cl)cc3)c2O[C@@H]1CN(C)C(=O)Nc1cccc2ccccc12 | 38.8%
COc1ccc(NC(=O)CSC2CC(=O)N(c3ccc(F)cc3)C2=O)cc1 (centres undefined) | -4.35%
C[C@@H]1CCCCO[C@@H](CN(C)C(=O)Nc2cccc3ccccc23)[C@@H](C)CN([C@H](C)CO)C(=O)c2cc(NS(C)(=O)=O)ccc2O1 | -18.2%
Cc1noc(C)c1NC(=O)Nc1cccc2c1O[C@@H](CN(C)Cc1ccc(C(F)(F)F)cc1)[C@@H](C)CN([C@@H](C)CO)C2=O | 1.59%
